# Screens deposited in PubChem BioAssay by ICCB-Longwood Screening Facility, Harvard Medical School.
# A selection: hits, their analogues and other compounds. The true share with any hit is near 1.5%.
# MbtI inh = MbtI salicylate synthase inhibitors, primary screen, biochemical, fluorescence intensity. P9WFX0. purified MbtI enzyme, fluorescence intensity read-out. inhibition, % (no concentration beside the values). 0.89% of 100,000 active. AID 493033, 2011; in the data active means inhibition mostly above about 56%, no sharp cut-off; inactive means mostly below about 77%
# Target sequence (P9WFX0 whole entry, looked up): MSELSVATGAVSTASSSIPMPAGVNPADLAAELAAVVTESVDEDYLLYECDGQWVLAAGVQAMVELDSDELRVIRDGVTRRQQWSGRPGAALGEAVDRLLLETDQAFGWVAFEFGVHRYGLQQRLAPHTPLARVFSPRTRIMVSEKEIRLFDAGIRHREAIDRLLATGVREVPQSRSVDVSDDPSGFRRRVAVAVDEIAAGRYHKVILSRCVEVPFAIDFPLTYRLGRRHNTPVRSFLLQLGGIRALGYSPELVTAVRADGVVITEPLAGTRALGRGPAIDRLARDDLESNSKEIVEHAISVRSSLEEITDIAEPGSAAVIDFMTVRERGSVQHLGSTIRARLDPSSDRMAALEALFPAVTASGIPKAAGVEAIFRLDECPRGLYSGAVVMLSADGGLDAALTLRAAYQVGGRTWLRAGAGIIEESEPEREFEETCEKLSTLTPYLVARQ
# MenB inh = M. tuberculosis MenB inhibitors, primary screen, biochemical, absorbance; 0.43% of 100,000 active; MenB enzyme assay, absorbance read-out; inhibition, % (concentration not given with the values); AID 540299, 2011; in the data active means inhibition above about 21%, passing the limit was not always enough
# PV pol inh = poliovirus RdRp elongation inhibitors, primary screen, biochemical, fluorescence polarization, total intensity | Genome polyprotein (Poliovirus type 1 (strain Mahoney)), P03300 | poliovirus polymerase elongation; stronger effect = lower value | % elongation, % (compound at 16.7 µg/mL) | 0.66% of 150,000 active | AID 588519, 2011; in the data active means % elongation below about 90%
# AID504770 = growth inhibition of E. coli YBA685, primary screen, V. cholerae RctB inhibitors | E. coli YBA685 rctB-dependent plasmid, OD600 growth, 3 h; stronger effect = lower value | z-score (concentration not given with the values) | 0.27% of 130,000 active; in the data active means z-score below about -2, passing the limit was not always enough
# An asterisk follows results filed as active; i = inactive; · = no result given.
SMILES,MbtI inh,MenB inh,PV pol inh,AID504770
CN(C)C(=S)Nc1ccccc1OC(F)F,88*,-14,98,-0.95
CC(C)(C)N1CSC(=S)N(Cc2ccco2)C1,74,-49,101,-7.9*
COc1ccc2c(c1)Cc1sc(NC(=O)c3cccc(Cl)c3)nc1-2,·,·,63*,·
O=C1CSC(N2CCOCC2)=N1,-10,5,103,-1.3
c1ccc(-c2nn3c(C4COc5ccccc5O4)nnc3s2)nc1 (configuration not stated),57*,-35,92,-0.9
Cc1ccc(-c2nn(Cc3ccccc3)cc2C(=O)N2CCC2)cc1,0,4,100,-0.65
CN1C(=O)C(=C2C=C(c3ccccc3)N(Cc3ccco3)C3=C2CCCC3)C(=O)N(C)C1=O,1,3,96,-0.05
CS(=O)(=O)Nc1ccc(Br)cc1,·,-1,105,-0.95
COC(=O)CN1C(=O)Cc2ccccc2C1=O,·,·,·,-0.2
O=C(Nc1ccccc1)c1ccc2c(c1)CCO2,·,·,·,-2.2
Cc1ccc(S(=O)(=O)Nc2cc(Sc3ncn[nH]3)c(O)cc2C)cc1,54*,3,111,0.7
O=C1C2CN3CCN(C2)CC1(c1ccccc1)C3,0,·,·,1.8
CCN(CC)c1ccc(/C=C(/C#N)C(=O)NC(C)C)o1,4,-162,77,-3.4*
Cc1nc(-c2cccs2)cs1,1,·,100,-0.2
FC(F)(F)c1cccc(CN2CCSCC2)c1,-3,-7,97,-0.3
S=C(Nc1ccc(Cl)cc1)NN1CCOCC1,-7,-18,105,2
CC(=O)Oc1ccc(OC(C)=O)c(C2=C3C(=O)N(CCc4c[nH]c5ccccc45)CC(=O)N3CCC2)c1,100*,12,104,0.3
Cc1ccnc(NS(=O)(=O)c2ccc(NC(=O)c3ccc(C)c(C)c3)cc2)n1,·,·,107,·
CCCCc1nnc(N)s1,-6,·,102,0.45
COc1ccccc1-c1nnc(SC(C)c2nc3ccccc3c(=O)[nH]2)n1C (configuration not stated),-4,-13,107,0.3
CC(=O)NS(=O)(=O)c1ccc(NC(=O)c2ccc(C)c(C)c2)cc1,6,23*,103,-0.7
COC(CNc1ncnc2sc(-c3ccccc3)cc12)OC,80*,-29,102,-0.35
CC(=O)c1ccc(N2CCN(C(=O)Nc3cn(CC(C)C)c(=O)c4ccccc34)CC2)cc1,·,·,76*,·
Oc1oc(C=Nc2ccccc2)c2ccccc12,·,·,·,-0.1
CCCOc1ccc(-c2nc(NCCN)c3ccccc3n2)cc1,·,·,·,-3*
SMILES,MbtI inh,MenB inh,PV pol inh,AID504770
COC(=O)c1c(NC(=O)CSc2nc(-c3ccco3)cc(C(F)(F)F)n2)sc2c1CCCC2,57*,-5,99,0.1
CC(C)(/C=N/N(Cc1ccccc1)c1ccccc1)CO,8,8,108,0.55
O=C(CC12CC3CC(CC(C3)C1)C2)N1CCN(c2ccc(F)cc2)CC1,-4,-27,102,-0.5
CCOC(=O)c1ccc(NC(=O)CSc2nccn2-c2ccccc2)cc1,·,·,·,-0.8
COCCn1c(C)cc(O)c(C(c2ccccc2)N2CCN(c3ccccc3)CC2)c1=O (configuration not stated),·,·,85*,·
CN(CC(=O)N1CCc2ccccc21)Cc1ccccc1,-3,-14,101,-0.25
CC(C)OC(=O)CN1C(=O)C(C)(C)Oc2ccc(C(=O)Nc3ccccc3)cc21,0,25*,103,1.1
COc1ccccc1-c1nnc(SCC(=O)c2cc(C)n(C)c2C)n1C,-9,3,106,0.95
CCC1CCCCN1CCCNC(=O)c1cn(C)c2ccc(S(=O)(=O)N(C)C3CCCCC3)cc2c1=O (configuration not stated),·,·,30*,·
CC(Sc1n[nH]c(-c2ccncc2)n1)C(=O)N(C)c1ccccc1 (configuration not stated),3,-42,97,-0.45
CCOC(=O)C1CCN(c2c(C(=O)c3ccc(C)cc3)cnc3ccc(F)cc23)CC1,·,·,80*,·
CCOc1ccc(NC(=O)CN2CCN(CC)CC2)cc1,-16,0,103,-1
CN=C(N=c1ccc(Br)cn1C(=NC)c1cccs1)c1cccs1,16,-6,102,-0.4
CC1=C(C(=O)Nc2ccc(Cl)cc2C(=O)NC2CCCC2)SCCO1,-3,5,103,1.6
S=c1[nH]ccn1CCc1ccccc1,·,-15,103,-0.3
O=C1CCCC(O)=C1C1(O)C(=O)c2ccccc2C1=O,-5,-2,79*,-1.4
CC1(C)Cc2[nH]c(=S)c(C#N)cc2CO1,92,-85,101,1.1
Cc1ccc2c(Cl)cc(Cl)c(OCC(=O)Nc3c(F)cccc3F)c2n1,-3,·,101,1.6
CC(C)(C)c1ccc(-c2nnc(-c3ccc(N4CCOCC4)cc3)o2)cc1,i,35*,101,0.65
Cc1cc(C)nc(SCC(N)=O)n1,-11,46*,101,-0.75
Cc1cc(C)nc(S/C=C/C(=O)c2ccc(Cl)cc2)n1,-8,-5,108,-0.65
NC1(N)OC(CN2C(=O)c3ccccc3C2=O)CS1 (configuration not stated),-5,6,101,-0.7
O=C1c2ccccc2C(=O)N1c1ccccc1,1,-34,101,0.75
CN1C(=O)C(=Cc2ccccc2OCc2ccccc2)C(=O)N(C)C1=S,77,-25,100,2.1
O=c1[nH]c2ccc(S(=O)(=O)Nc3ccc(O)cc3)cc2[nH]1,-6,6,104,-0.4
SMILES,MbtI inh,MenB inh,PV pol inh,AID504770
O=C(CCC(=O)c1ccccc1)Nc1ccccc1F,7,9,100,1.6
O=C1/C(=C/c2cc3ccccc3o2)CC/C1=C\c1cc2ccccc2o1,3,-20,108,-0.15
CCOCCCNC(=O)CCC(=O)NNc1nc2ccccc2c2nc(C)nn12,·,·,36*,·
C[C@@H]1NCCc2cc(O)c(O)cc21,76*,2,101,·
CC1CCCC(C)N1C(=O)c1ccccc1NS(=O)(=O)c1ccc(F)cc1 (configuration not stated),-6,·,101,-0.05
CCCn1c(C)cc(/C=C(\C#N)C(=O)OCc2nc(N)nc(Nc3ccccc3C)n2)c1C,0,-13,106,1.1
CC(C)(C)c1ccccc1N1C(=O)C=CC1=O,·,·,·,-1.6
CC(C)N(Cc1ccccc1)C(=O)c1ccc(OC(F)(F)F)cc1,·,·,·,0
C[C@H]1c2cccc(O)c2C(O)=C2C(=O)[C@]3(O)C(O)=C(C(N)=O)C(=O)[C@@H](N(C)C)[C@@H]3[C@@H](O)[C@@H]21,-15,5,99,-0.25
CCOc1ccc(CCNC(=O)c2cnc3sc(N4CCCC4)nn3c2=O)cc1,·,·,5.0*,·
Cc1cc2[nH]c(=O)c(=O)[nH]c2cc1S(=O)(=O)N1CCCCC1,39,-14,102,-2.5*
CN(C)c1nc(N)c(C#N)c(CC#N)c1C#N,6,16,80*,0.5
Clc1ccccc1C1SCC2Nc3ccccc3CN21 (configuration not stated),-5,71*,105,-0.75
